# Experimental data as given in the supplement of paper PMC10849652.
# Targets with a hit are over-represented here; the source holds about 7,900 in all. About 0.6% of all pairs of compound and target were hits. Values without a mark were called inactive.
# Experiments:
# Assay in all cases: log2 fold change, soluble protein after heating vs DMSO (PISA); higher = thermal stabilisation; K562 cells, 10 uM, 30 min; active = over 0.2 and 3.5 SD of the protein, either way, in both replicates (recomputed)
# IRAK-1-4 Inhibitor I = compound: C1COCCN1CCN2C3=CC=CC=C3N=C2NC(=O)C4=CC(=CC=C4)[N+](=O)[O-] [IRAK-1-4 Inhibitor I]
# Procedure, shortened: (§1)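 Soluble protein was quantified by TMTpro 16plex LC-MS/MS after channel sums were equalised. It was obtained as the supernatant after 21,000xg for 90 min from pooled aliquots of K562 cells (2×10^6 cells/mL, 10 μM compound, 30 min) heated for 3 min across 48°C-58°C and extracted in PBS with 0.5% NP-40 at 4°C. Thermal stability values are relative to control samples and come from duplicates. They are given as log2 fold changes.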
# ibrutinib = compound: C=CC(=O)N1CCC[C@@H](n2nc(-c3ccc(Oc4ccccc4)cc3)c3c(N)ncnc32)C1 [ibrutinib]
# Procedure, shortened: as §1
# [1] = compound: CC(=O)c1cnc2ccc(-c3cc(Cl)c(O)c(Cl)c3)nc2c1N[C@H]1CC[C@H](CN(C)C)CC1
# Procedure, shortened: as §1
# ralimetinib = compound: CC(C)(C)Cn1c(N)nc2ccc(-c3[nH]c(C(C)(C)C)nc3-c3ccc(F)cc3)nc21 [ralimetinib]
# Procedure, shortened: as §1
# [2] = compound: CC(C)(O)CC(=O)NCCn1ccc2ncnc(Nc3ccc(Oc4cccc(C(F)(F)F)c4)c(Cl)c3)c21
# Procedure, shortened: as §1
# [3] = compound: CC(C)C1=C2N=C(C=C(N2N=C1)NCC3=CC=CC=C3)NCCCCCCN
# Procedure, shortened: as §1
# [4] = compound: CC(C)C[C@@H](C=O)NC(=O)[C@H](CC(C)C)NC(=O)[C@H](CC(C)C)NC(=O)OCc1ccccc1
# Procedure, shortened: as §1
# pinometostat = compound: CC(C)N(C[C@H]1O[C@@H](n2cnc3c(N)ncnc32)[C@H](O)[C@@H]1O)[C@H]1C[C@@H](CCc2nc3cc(C(C)(C)C)ccc3[nH]2)C1 [pinometostat]
# Procedure, shortened: as §1
# [5] = compound: CC1=C(C(CC(=O)N1)C2=CC=C(C=C2)C(F)(F)F)C(=O)NC3=C(C=C4C(=C3)C=NN4)F
# Procedure, shortened: as §1
# [6] = compound: CC1=C(C2=C(C=C1)C(=O)C3=CC=CC=C3N2CCCN)C
# Procedure, shortened: as §1
# [7] = compound: CC1=C(C=C(C=C1)NC(=O)C2=CC(=CC=C2)C(C)(C)C#N)NC3=CC4=C(C=C3)N=CN(C4=O)C
# Procedure, shortened: as §1
# [8] = compound: CC1=C(C=C(C=C1)NC(=O)C2=CC(=CC=C2)N(C)C)NC(=O)C3=CC=C(C=C3)O
# Procedure, shortened: as §1
# [9] = compound: CC1=CC=C(C=C1)SC2=C3C=C(SC3=CN=C2)C(=O)N
# Procedure, shortened: as §1
# [10] = compound: CC1=NC(=CC=C1)C2=C(N=C(N2)C(C)(C)C)C3=CC4=NC=CN=C4C=C3
# Procedure, shortened: as §1
# Nexturastat A = compound: CCCCN(Cc1ccc(C(=O)NO)cc1)C(=O)Nc1ccccc1 [Nexturastat A]
# Procedure, shortened: as §1
# vemurafenib = compound: CCCS(=O)(=O)Nc1ccc(F)c(C(=O)c2c[nH]c3ncc(-c4ccc(Cl)cc4)cc23)c1F [vemurafenib]
# Procedure, shortened: as §1
# [11] = compound: CCCS(=O)(=O)Nc1ccc(F)c(C(=O)c2c[nH]c3ncc(Cl)cc23)c1F
# Procedure, shortened: as §1
# [12] = compound: CCCc1cc(C)[nH]c(=O)c1CNC(=O)c1cc(-c2ccnc(N3CCN(C)CC3)c2)cc2c1cnn2C(C)C
# Procedure, shortened: as §1
# givinostat = compound: CCN(CC)Cc1ccc2cc(COC(=O)Nc3ccc(C(=O)NO)cc3)ccc2c1 [givinostat]
# Procedure, shortened: as §1
# barasertib = compound: CCN(CCCOc1ccc2c(Nc3cc(CC(=O)Nc4cccc(F)c4)[nH]n3)ncnc2c1)CCOP(=O)(O)O [barasertib]
# Procedure, shortened: as §1
# UniProt P27448, sequence (P27448 whole entry, looked up): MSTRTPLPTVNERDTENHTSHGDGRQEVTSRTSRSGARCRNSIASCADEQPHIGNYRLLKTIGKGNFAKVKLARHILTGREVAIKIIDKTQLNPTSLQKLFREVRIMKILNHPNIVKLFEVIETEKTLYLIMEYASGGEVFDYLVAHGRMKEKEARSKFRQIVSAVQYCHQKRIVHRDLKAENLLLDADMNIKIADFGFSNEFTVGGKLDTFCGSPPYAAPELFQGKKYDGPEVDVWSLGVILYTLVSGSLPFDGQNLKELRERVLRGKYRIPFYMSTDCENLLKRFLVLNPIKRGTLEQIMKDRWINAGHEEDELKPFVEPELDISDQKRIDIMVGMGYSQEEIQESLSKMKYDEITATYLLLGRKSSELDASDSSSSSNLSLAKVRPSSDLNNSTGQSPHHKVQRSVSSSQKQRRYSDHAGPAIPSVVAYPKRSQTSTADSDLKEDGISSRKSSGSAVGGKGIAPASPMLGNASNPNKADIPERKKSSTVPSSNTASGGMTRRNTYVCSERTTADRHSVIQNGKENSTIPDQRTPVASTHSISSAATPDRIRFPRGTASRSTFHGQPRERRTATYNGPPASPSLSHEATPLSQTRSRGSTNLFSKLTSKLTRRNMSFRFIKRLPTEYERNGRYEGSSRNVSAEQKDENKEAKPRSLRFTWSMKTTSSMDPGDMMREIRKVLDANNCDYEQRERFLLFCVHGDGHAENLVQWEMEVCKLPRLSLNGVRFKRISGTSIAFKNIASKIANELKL
# UniProt Q14681, sequence (Q14681 whole entry, looked up): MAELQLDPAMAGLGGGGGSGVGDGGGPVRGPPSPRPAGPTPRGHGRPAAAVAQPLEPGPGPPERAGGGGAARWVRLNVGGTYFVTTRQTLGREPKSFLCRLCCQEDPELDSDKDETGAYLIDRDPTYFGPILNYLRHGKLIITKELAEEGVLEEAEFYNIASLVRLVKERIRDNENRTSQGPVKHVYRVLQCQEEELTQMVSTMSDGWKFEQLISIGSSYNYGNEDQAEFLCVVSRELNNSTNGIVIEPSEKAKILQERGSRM
# UniProt Q9NWZ3, sequence (Q9NWZ3 whole entry, looked up): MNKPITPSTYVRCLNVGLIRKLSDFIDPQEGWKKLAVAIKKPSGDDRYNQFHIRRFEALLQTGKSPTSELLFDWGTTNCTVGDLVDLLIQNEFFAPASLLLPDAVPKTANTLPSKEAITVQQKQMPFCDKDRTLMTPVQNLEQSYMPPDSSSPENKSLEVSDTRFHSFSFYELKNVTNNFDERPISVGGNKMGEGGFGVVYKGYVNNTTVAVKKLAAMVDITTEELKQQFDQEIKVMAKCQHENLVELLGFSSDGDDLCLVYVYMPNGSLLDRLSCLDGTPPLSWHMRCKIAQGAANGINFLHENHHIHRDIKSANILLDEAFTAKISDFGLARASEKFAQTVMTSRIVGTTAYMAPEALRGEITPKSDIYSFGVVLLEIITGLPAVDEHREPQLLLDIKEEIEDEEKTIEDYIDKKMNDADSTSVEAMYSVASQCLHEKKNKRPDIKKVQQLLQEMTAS
# UniProt Q9Y4K4, sequence (Q9Y4K4 whole entry, looked up): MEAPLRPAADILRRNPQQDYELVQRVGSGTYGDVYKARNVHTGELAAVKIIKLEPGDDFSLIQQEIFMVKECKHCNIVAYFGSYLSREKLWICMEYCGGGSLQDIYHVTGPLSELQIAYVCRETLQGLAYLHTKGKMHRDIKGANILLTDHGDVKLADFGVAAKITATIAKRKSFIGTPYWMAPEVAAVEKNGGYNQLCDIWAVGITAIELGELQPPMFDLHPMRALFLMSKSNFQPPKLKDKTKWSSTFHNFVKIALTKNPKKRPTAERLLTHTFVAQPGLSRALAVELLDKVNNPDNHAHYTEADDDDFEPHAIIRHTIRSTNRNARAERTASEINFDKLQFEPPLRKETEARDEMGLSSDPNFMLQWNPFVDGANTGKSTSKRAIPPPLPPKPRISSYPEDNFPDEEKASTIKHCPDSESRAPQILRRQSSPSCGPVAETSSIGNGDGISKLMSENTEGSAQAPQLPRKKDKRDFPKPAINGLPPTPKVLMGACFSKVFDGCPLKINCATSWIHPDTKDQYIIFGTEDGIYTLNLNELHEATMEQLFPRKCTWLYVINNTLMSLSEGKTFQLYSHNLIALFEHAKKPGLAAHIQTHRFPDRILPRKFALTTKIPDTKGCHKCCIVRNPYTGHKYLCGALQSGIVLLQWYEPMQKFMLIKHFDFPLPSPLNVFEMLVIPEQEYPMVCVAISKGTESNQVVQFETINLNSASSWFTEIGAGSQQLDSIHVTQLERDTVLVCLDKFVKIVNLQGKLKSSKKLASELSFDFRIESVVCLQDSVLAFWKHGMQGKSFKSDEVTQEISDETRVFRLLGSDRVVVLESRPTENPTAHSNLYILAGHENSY
# UniProt Q96P70, sequence (Q96P70 whole entry, looked up): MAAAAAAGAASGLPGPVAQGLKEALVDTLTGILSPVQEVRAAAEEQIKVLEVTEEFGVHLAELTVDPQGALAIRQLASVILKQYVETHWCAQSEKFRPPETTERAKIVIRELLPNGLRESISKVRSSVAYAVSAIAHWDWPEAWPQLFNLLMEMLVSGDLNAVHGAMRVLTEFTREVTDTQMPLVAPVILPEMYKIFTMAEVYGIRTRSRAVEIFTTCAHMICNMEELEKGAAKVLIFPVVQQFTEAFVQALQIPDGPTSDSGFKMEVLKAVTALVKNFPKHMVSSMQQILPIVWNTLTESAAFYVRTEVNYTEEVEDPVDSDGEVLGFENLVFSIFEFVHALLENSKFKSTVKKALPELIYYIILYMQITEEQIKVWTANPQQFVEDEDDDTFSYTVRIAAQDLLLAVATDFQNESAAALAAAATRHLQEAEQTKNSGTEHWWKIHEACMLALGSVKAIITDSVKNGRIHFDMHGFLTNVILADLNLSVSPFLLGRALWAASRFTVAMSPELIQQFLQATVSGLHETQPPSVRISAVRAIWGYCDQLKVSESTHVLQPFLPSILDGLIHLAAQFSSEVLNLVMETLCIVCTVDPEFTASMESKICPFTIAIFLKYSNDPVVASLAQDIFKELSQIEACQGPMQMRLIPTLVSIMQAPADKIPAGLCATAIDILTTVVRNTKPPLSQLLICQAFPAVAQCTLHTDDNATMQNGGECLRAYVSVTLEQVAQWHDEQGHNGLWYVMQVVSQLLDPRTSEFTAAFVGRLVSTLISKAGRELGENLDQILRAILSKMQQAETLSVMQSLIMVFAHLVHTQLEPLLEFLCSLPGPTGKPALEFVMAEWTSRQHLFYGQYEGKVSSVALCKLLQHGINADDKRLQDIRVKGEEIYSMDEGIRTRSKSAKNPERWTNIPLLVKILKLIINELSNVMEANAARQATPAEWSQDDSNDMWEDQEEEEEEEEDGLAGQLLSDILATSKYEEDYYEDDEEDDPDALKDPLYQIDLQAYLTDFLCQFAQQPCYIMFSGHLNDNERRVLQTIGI
# UniProt Q6P1A2, sequence (Q6P1A2 whole entry, looked up): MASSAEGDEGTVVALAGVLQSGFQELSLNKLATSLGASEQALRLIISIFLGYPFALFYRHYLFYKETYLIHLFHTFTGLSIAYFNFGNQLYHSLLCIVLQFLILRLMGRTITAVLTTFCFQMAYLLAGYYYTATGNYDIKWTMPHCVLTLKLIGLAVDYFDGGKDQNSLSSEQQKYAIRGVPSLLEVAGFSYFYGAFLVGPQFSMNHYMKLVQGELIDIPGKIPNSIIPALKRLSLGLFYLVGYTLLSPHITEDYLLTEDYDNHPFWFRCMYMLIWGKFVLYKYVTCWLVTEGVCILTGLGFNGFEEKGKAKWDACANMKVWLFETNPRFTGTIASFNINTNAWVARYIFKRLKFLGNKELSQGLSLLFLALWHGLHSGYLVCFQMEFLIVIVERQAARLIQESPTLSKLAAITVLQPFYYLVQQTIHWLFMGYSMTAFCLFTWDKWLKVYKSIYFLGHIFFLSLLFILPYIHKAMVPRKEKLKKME
# UniProt Q9NQ29, sequence (Q9NQ29 whole entry, looked up): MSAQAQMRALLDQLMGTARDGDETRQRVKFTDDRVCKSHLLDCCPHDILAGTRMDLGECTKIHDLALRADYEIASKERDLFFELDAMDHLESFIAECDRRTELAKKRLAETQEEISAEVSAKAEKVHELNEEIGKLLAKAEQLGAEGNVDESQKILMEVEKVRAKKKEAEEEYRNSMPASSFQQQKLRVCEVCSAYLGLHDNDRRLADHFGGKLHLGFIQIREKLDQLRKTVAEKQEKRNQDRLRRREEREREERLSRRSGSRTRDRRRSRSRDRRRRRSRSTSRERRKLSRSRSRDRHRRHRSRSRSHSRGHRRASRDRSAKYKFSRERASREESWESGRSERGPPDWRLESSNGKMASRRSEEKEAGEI
# UniProt Q6UWB1, sequence (Q6UWB1 whole entry, looked up): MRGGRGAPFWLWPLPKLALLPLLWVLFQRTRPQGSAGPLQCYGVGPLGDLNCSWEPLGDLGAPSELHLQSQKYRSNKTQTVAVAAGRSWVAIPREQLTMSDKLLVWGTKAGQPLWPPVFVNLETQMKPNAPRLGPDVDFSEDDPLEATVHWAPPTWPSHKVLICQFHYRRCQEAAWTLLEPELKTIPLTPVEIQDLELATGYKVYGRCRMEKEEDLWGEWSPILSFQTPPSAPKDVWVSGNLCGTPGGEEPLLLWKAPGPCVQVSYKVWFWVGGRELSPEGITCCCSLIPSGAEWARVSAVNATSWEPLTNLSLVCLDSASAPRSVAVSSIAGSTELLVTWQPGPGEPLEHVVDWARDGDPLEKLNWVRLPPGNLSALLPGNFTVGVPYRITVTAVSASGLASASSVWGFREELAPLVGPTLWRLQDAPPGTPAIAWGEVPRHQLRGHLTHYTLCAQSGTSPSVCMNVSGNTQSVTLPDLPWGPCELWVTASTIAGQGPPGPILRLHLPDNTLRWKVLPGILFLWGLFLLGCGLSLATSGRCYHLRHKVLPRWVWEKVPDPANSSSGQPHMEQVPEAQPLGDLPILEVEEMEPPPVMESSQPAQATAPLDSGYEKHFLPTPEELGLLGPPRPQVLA
Target,log2 fold change (IRAK-1-4 Inhibitor I),log2 fold change (ibrutinib),log2 fold change [1],log2 fold change (ralimetinib),log2 fold change [2],log2 fold change [3],log2 fold change [4],log2 fold change (pinometostat),log2 fold change [5],log2 fold change [6],log2 fold change [7],log2 fold change [8],log2 fold change [9],log2 fold change [10],log2 fold change (Nexturastat A),log2 fold change (vemurafenib),log2 fold change [11],log2 fold change [12],log2 fold change (givinostat),log2 fold change (barasertib)
IRAK4 (UniProt Q9NWZ3),-0.012,0.002,0.196,-0.014,-0.092,-0.252 (active),-0.026,0.065,0.02,-0.002,0.006,-0.039,0,0.03,0.009,0.041,0.068,-0.003,0.062,0.024
METTL18 (UniProt O95568),0.01,0.019,0.013,-0.036,0.016,-0.009,-0.003,0.023,0.065,0.072,-0.026,0.018,-0.032,0.028,-0.164,0.014,0.05,-0.042,-0.245,0.012
LPCAT3 (UniProt Q6P1A2),0.014,-0.034,0.099,0.009,0.148,-0.65 (active),-0.004,0.083,-0.004,0.03,0.289 (active),-0.029,0.052,0.033,-0.226,-0.019,0.036,0.089,0.031,-0.005
KIF2C (UniProt Q99661),-0.111,-0.033,-0.058,0.028,-0.069,-0.065,0.035,0.031,-0.008,0.028,0.012,-0.038,0.057,0.067,0.02,0.087,0.053,0.03,0.016,0.053
IPO9 (UniProt Q96P70),0.024,-0.082,0.113,0.01,-0.079,-0.039,-0.068,0.012,-0.025,0.447 (active),0.029,0.033,0,-0.001,-0.075,0.079,0.075,-0.022,-0.018,0.025
LUC7L (UniProt Q9NQ29),-0.098,0.027,-0.137,0.009,0.08,-0.007,0.021,0.101,0.083,-0.056,0.028,0.003,-0.022,-0.021,0.054,-0.007,-0.004,0.027,-0.034,-0.01
IL27RA (UniProt Q6UWB1),-0.189,0.077,0.011,0.058,0.005,0.139,-0.167,0.043,0.1,0.012,-0.048,-0.048,-0.006,-0.018,0.027,-0.025,-0.091,-0.008,0.006,0.011
ILKAP (UniProt Q9H0C8),-0.07,-0.016,-0.055,-0.024,-0.133,-0.078,-0.053,-0.004,0.017,0.032,-0.026,-0.117,0.072,0.168,0,0.08,0.082,0.063,0.071,0.07
MIEF1 (UniProt L0R8F8),0.071,0.065,0.022,-0.004,0.011,-0.021,-0.053,-0.005,0.052,-0.004,-0.007,0.003,0.019,-0.026,0.092,0.079,0.102,-0.001,0.006,0.003
KCTD2 (UniProt Q14681),-0.03,0.058,-0.054,0,-0.015,0.016,0.171,0.052,-0.049,-0.028,-0.421,0.087,-0.343,-0.084,0.072,-0.164,-0.468,-0.163,0.078,0.018
IGFBP4 (UniProt P22692),0.011,-0.015,0.171,-0.04,0.047,0.028,0.054,0.032,0.034,-0.09,0.044,0.207,0.026,0.003,0.019,0.084,-0.08,-0.193,-0.007,0.013
KIF1B isoform 4 (UniProt O60333),-0.004,-0.017,0,-0.029,-0.063,0.002,0.002,0.061,-0.057,-0.024,-0.07,0.058,0.008,0.024,0.024,0.002,0.043,0.018,0.122,0.073
MAP3K7 (UniProt O43318),-0.123,-0.061,-0.075,0.035,-0.207,-0.159,0.05,0.102,0.024,0.006,-0.008,-0.039,0.041,0.019,0.027,0.042,0.074,0.008,0.093,0.079
MARK3 (UniProt P27448),-0.071,-0.026,-2.03 (active),0.014,-0.035,-0.171,0.084,0.156,0.136,0.026,-0.017,0.02,0.067,-0.029,0.074,0,0.004,0.077,0.038,0.023
INPP1 (UniProt P49441),-0.001,0.023,-0.003,-0.108,-0.039,0.016,-0.007,-0.054,-0.072,-0.03,0.039,0.016,0.054,0.052,0.061,0.031,-0.071,0.079,-0.032,-0.03
MAP4K5 (UniProt Q9Y4K4),-0.02,0.067,-0.289 (active),-0.045,-0.057,-0.034,0.034,-0.014,-0.046,-0.02,0.01,0.082,0.025,-0.012,-0.042,-0.025,-0.008,-0.047,-0.024,0.1
